Data from PubChem BioAssay AID1159580 (chemical genetic matrix, 2015).
“And” between values parts separate entries of the source, which are not always exact repeats. Equal entries are not always repeated. In all, about 5,500 compounds went through this assay and about 2,000 (36%) were called active. About 18% were inconclusive and are not listed. Rule as the data show it: active = normalized growth mostly below about 0.91 (no sharp cut-off); inconclusive = no clear call, values can overlap the other calls; inactive = mostly above about 0.92. The list shows a part of the results.

Experiment: chemical genetic growth profiling, strain panel (AID 1159580);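 also: tested at 20 µM; growth read once vehicle control cultures reached saturation at 30 °C; 1 = growth at the plate median or of vehicle wells; lower values mean less growth of the strain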
Details: S. cerevisiae deletion strains, growth OD

Measured: normalized growth

NCc1ccc(S(N)(=O)=O)cc1
inactive: locus YAL021C, strain ccr4, hits give low values 1.01 | locus YAL026C, strain drs2, hits give low values 0.992 | locus YAL030W, strain snc1, hits give low values 1.01 | locus YBL061C, strain skt5, hits give low values 1.01 | locus YBR009C, strain hhf1, hits give low values 0.972 | locus YBR021W, strain FUR4, hits give low values 1.01 | locus YBR023C, strain chs3, hits give low values 1.02 | locus YBR171W, strain sec66, hits give low values 1 | locus YBR229C, strain ROT2, hits give low values 0.986 | locus YBR231C, strain swc5, hits give low values 1.02 | locus YBR279W, strain paf1, hits give low values 1 | locus YCL011C, strain gbp2, hits give low values 1.01 | locus YCL016C, strain dcc1, hits give low values 1.03 | locus YCL029C, strain bik1, hits give low values 0.993 | locus YCL061C, strain MRC1, hits give low values 1.02 | locus YCL069W, strain vba3, hits give low values 0.994 | locus YCR088W, strain abp1, hits give low values 1.01 | locus YDL005C, strain med2, hits give low values 1.02 | locus YDL035C, strain GPR1, hits give low values 1.01 | locus YDL040C, strain nat1, hits give low values 1 | locus YDL074C, strain BRE1, hits give low values 1.01 | locus YDL101C, strain DUN1, hits give low values 0.987 | locus YDL134C, strain PPH21, hits give low values 0.994 | locus YDL185W, strain tfp1, hits give low values 0.977 | locus YDL192W, strain arf1, hits give low values 0.979 | locus YDR001C, strain nth1, hits give low values 0.998 | locus YDR069C, strain doa4, hits give low values 1.01 | locus YDR101C, strain arx1, hits give low values 1.02 | locus YDR137W, strain rgp1, hits give low values 1.03 | locus YDR150W, strain NUM1, hits give low values 1.01 | locus YDR159W, strain sac3, hits give low values 0.983 | locus YDR162C, strain NBP2, hits give low values 1.01 | locus YDR195W, strain ref2 0.989 | locus YDR297W, strain sur2, hits give low values 1.01 | locus YDR318W, strain mcm21, hits give low values 0.99 | locus YDR334W, strain swr1, hits give low values 1 | locus YDR335W, strain msn5, hits give low values 1.01 | locus YDR388W, hits give low values 0.993 | locus YDR392W, strain spt3, hits give low values 0.969 | locus YDR502C, strain sam2, hits give low values 0.99 | locus YEL003W, strain gim4, hits give low values 0.982 | locus YEL037C, strain rad23, hits give low values 0.992 | locus YEL061C, strain CIN8 (second series), hits give low values 1 | locus YEL061C, strain CIN8, hits give low values 1.01 | locus YER015W, strain faa2, hits give low values 0.99 | locus YER016W, strain bim1, hits give low values 1.02 | locus YER110C, hits give low values 0.983 | locus YER111C, strain swi4, hits give low values 0.998 | locus YER155C, strain BEM2 (second series), hits give low values 1.01 | locus YER155C, strain BEM2, hits give low values 0.984 | locus YER167W, strain BCK2, hits give low values 1.02 | locus YFR010W, strain ubp6, hits give low values 0.995 | locus YGL078C, strain dbp3, hits give low values 0.98 | locus YGL086W, strain mad1, hits give low values 0.995 | locus YGL167C, strain pmr1, hits give low values 0.997 | locus YGL173C, strain kem1, hits give low values 1.02 | locus YGL227W, strain vid30, hits give low values 1.01 | locus YGL240W, strain doc1, hits give low values 1.04 | locus YGL248W, strain PDE1, hits give low values 0.984 | locus YGL253W, strain hxk2, hits give low values 1.01 | locus YGR135W, strain pre9, hits give low values 0.961 | locus YGR252W, strain gcn5, hits give low values 0.928 | locus YHR013C, strain ard1, hits give low values 1.04 | locus YHR027C, strain rpn1, hits give low values 1.02 | locus YHR030C, strain SLT2, hits give low values 1.01 | locus YHR079C, strain IRE1 (second series), hits give low values 0.991 | locus YHR079C, strain IRE1, hits give low values 1.04 | locus YHR094C, strain hxt1, hits give low values 0.996 | locus YHR129C, strain ARP1, hits give low values 0.986 | locus YHR142W, strain chs7, hits give low values 1.01 | locus YHR200W, strain rpn10, hits give low values 0.984 | locus YIL066C, strain RNR3, hits give low values 0.989 | locus YIL073C, strain SPO22, hits give low values 1.01 | locus YIL125W, strain kgd1, hits give low values 0.983 | locus YIR030C, strain dcg1, hits give low values 0.991 | locus YJL092W, strain hpr5, hits give low values 1.01 | locus YJL095W, strain BCK1 (second series), hits give low values 1.01 | locus YJL095W, strain BCK1, hits give low values 0.988 and 1.01 | locus YJL115W, strain asf1, hits give low values 1 | locus YJL129C, strain trk1, hits give low values 1.05 | locus YJL134W, strain LCB3, hits give low values 1 | locus YJL154C, strain vps35, hits give low values 1 | locus YJL164C, strain tpk1, hits give low values 0.98 | locus YJL166W, strain qcr8, hits give low values 1.04 | locus YJL168C, strain set2, hits give low values 0.991 | locus YJL187C, strain SWE1 (second series), hits give low values 0.981 | locus YJL187C, strain SWE1, hits give low values 1.01 | locus YJR043C, strain POL32, hits give low values 1.01 | locus YJR066W, strain TOR1, hits give low values 0.957 | locus YJR075W, strain HOC1, hits give low values 0.995
